# Measurements from PubChem BioAssay (NCATS).
# Results filed as inconclusive are left out. A number with no mark means an inactive call. Active and inactive are the calls of the source. Calls come from the whole dose curve; as a rule, active = well fitted inhibition curve with a large enough effect; inconclusive = small, poorly fitted or top-dose-only effect; inactive = flat fitted curve, though single readings scatter.
# Key:
# [1] = qHTS profiling for inhibitors of Plasmodium falciparum proliferation (AID 504749); note: nearly all actives have a fitted effect of over 60% in size;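 for activity, negative = inhibition: 0% = DMSO vehicle and full inhibition = artemisinin control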; settings: P. falciparum in erythrocytes, SYBR Green DNA, 72 h
# In short: (§1)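 Infected RBCs, 0.3% parasitemia/2.5% Hct final; cpd 72 h, 37 C, 5% CO2; lysis buffer with saponin/triton/SYBR Green I, o/n RT dark; FI 485/535; norm. to artemisinin (0.29 uM) and DMSO.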
# 3D7 = assay: as above; settings: P. falciparum in erythrocytes, SYBR Green DNA, 72 h; series mostly up to 28.7 µM
# In short: as §1
# 7G8 = assay: as above; settings: P. falciparum in erythrocytes, SYBR Green DNA, 72 h; series mostly up to 28.7 µM
# In short: as §1
# [2] = at 28.7 µM (top of the series), parasite line A
# [3] = at 28.7 µM (top of the series), parasite line B
# Potency is the fitted concentration of half-maximal effect.
compound,measurement,setting,value
CCC1(c2ccccc2)CCC(=O)NC1=O (configuration not stated),"activity, negative = inhibition",[1]; [2],14.1%
same,"activity, negative = inhibition",[1]; [3],13.3%
same,Potency,3D7,inactive
c1cc2c(c(N3CCNCC3)c1)OCCO2,"activity, negative = inhibition",[1]; [2],8.64%
same,"activity, negative = inhibition",[1]; [3],11.7%
same,Potency,3D7,inactive
same,Potency,7G8,inactive
O=c1n(Cl)c(=O)n(Cl)c(=O)n1Cl,"activity, negative = inhibition",[1]; [2],0.0387%
same,"activity, negative = inhibition",[1]; [3],2.68%
same,Potency,3D7,inactive
same,Potency,7G8,inactive
N#Cc1nn(-c2c(Cl)cc(C(F)(F)F)cc2Cl)c(N)c1S(=O)C(F)(F)F (configuration not stated),Potency,[1]; parasite line A,5.01 µM (active)
same,Potency,[1]; parasite line B,8.91 µM (active)
same,Potency,3D7,8.91 µM (active)
same,Potency,7G8,3.55 µM (active)
C[N+]1(CCC(C(N)=O)(c2ccccc2)c2ccccc2)CCCCC1,"activity, negative = inhibition",[1]; [2],-14.5%
same,"activity, negative = inhibition",[1]; [3],-9.8%
same,Potency,3D7,inactive
same,Potency,7G8,inactive
C[C@]12C=CC(=O)C=C1CC[C@@H]1[C@@H]2CC[C@@]2(C)[C@H]1CC[C@]2(C)O,"activity, negative = inhibition",[1]; [2],0.454%
same,"activity, negative = inhibition",[1]; [3],5.05%
same,Potency,3D7,inactive
same,Potency,7G8,inactive
Nc1ccc(N)cc1,Potency,3D7,8.91 µM (active)
CCN(CC)CCOC(=O)C(C)(c1ccccc1)c1ccccc1,"activity, negative = inhibition",[1]; [2],-27.7%
same,Potency,3D7,inactive
same,Potency,7G8,5.01 µM (active)
CN1C(=O)[C@@H](NC(=O)c2cc3ccccc3[nH]2)N=C(c2ccccc2)c2ccccc21,Potency,7G8,11.2 µM (active)
CC[C@]1(O)CC[C@H]2[C@@H]3CCC4=CCCC[C@@H]4[C@H]3CC[C@@]21C,Potency,3D7,inactive
same,Potency,7G8,7.94 µM (active)
CCN(Cc1ccc(Cl)nc1)/C(=C/[N+](=O)[O-])NC,"activity, negative = inhibition",[1]; [2],8.19%
same,"activity, negative = inhibition",[1]; [3],-9.95%
same,Potency,3D7,inactive
same,Potency,7G8,inactive
Oc1ccc2[nH]cc(CCCCN3CC=C(c4ccccc4)CC3)c2c1,Potency,7G8,3.98 µM (active)
COC(=O)C1=CCCN(C)C1,"activity, negative = inhibition",[1]; [2],0.472%
same,"activity, negative = inhibition",[1]; [3],19.4%
same,Potency,3D7,inactive
same,Potency,7G8,inactive
C=CCOC(Cn1ccnc1)c1ccc(Cl)cc1Cl (configuration not stated),Potency,[1]; parasite line B,10 µM (active)
same,Potency,3D7,11.2 µM (active)
same,Potency,7G8,2 µM (active)
COP(=O)(OC)C(O)C(Cl)(Cl)Cl (configuration not stated),"activity, negative = inhibition",[1]; [3],2.48%
same,Potency,3D7,inactive
same,Potency,7G8,inactive
Cc1ccc(N=CN(C)C=Nc2ccc(C)cc2C)c(C)c1,"activity, negative = inhibition",[1]; [2],5.73%
same,"activity, negative = inhibition",[1]; [3],9.78%
same,Potency,3D7,inactive
same,Potency,7G8,inactive
C[C@]12Cc3nonc3C[C@@H]1CC[C@@H]1[C@@H]2CC[C@@]2(C)[C@H]1CC[C@]2(C)O,"activity, negative = inhibition",[1]; [3],-29.5%
same,Potency,3D7,inactive
CC(C)C(Br)C(=O)NC(N)=O (configuration not stated),"activity, negative = inhibition",[1]; [2],10.2%
same,"activity, negative = inhibition",[1]; [3],11.6%
same,Potency,3D7,inactive
same,Potency,7G8,inactive
CCCCCCCCCCCC[N+](C)(C)CCOc1ccccc1,Potency,[1]; parasite line A,3.55 µM (active)
same,Potency,[1]; parasite line B,5.01 µM (active)
same,Potency,3D7,5.01 µM (active)
same,Potency,7G8,3.98 µM (active)
c1ccc2nc(N3CCNCC3)ccc2c1,"activity, negative = inhibition",[1]; [2],16.1%
same,"activity, negative = inhibition",[1]; [3],9.33%
same,Potency,3D7,inactive
same,Potency,7G8,inactive
CC(C)(O)C(Cl)(Cl)Cl,Potency,[1]; parasite line A,11.2 µM (active)
same,Potency,[1]; parasite line B,12.6 µM (active)
same,Potency,3D7,2 µM (active)
same,Potency,7G8,0.316 µM (active)
CC(Cc1ccccc1)NCc1ccccc1Cl (configuration not stated),"activity, negative = inhibition",[1]; [2],-0.799%
same,"activity, negative = inhibition",[1]; [3],-0.104%
same,Potency,3D7,inactive
same,Potency,7G8,11.2 µM (active)
NC(=O)OCCCc1ccccc1,"activity, negative = inhibition",[1]; [2],-9.09%
same,"activity, negative = inhibition",[1]; [3],10.5%
same,Potency,3D7,inactive
same,Potency,7G8,inactive
C[N+](C)(C)CCOC(=O)C(O)(c1ccccc1)c1ccccc1,"activity, negative = inhibition",[1]; [2],12.8%
same,"activity, negative = inhibition",[1]; [3],7.74%
same,Potency,3D7,inactive
same,Potency,7G8,inactive
CN1CCc2cc(Cl)c(O)cc2[C@H]2c3ccccc3CC[C@@H]21,"activity, negative = inhibition",[1]; [3],-29.7%
same,Potency,7G8,11.2 µM (active)
COCC(=O)N(c1c(C)cccc1C)C(C)C(=O)OC (configuration not stated),Potency,3D7,inactive
same,Potency,7G8,inactive
Cc1ncc2n1-c1ccc(Cl)cc1C(c1ccccc1F)=NC2,"activity, negative = inhibition",[1]; [2],7.97%
same,"activity, negative = inhibition",[1]; [3],-15.6%
same,Potency,3D7,inactive
same,Potency,7G8,inactive
O=C1NCN(c2ccccc2)C12CCN(CCCOc1ccc(F)cc1)CC2,"activity, negative = inhibition",[1]; [3],-11.5%
same,Potency,3D7,inactive
same,Potency,7G8,11.2 µM (active)
CCCCCCCCC(=O)NCc1ccc(O)c(OC)c1,"activity, negative = inhibition",[1]; [2],-0.439%
same,"activity, negative = inhibition",[1]; [3],7.79%
same,Potency,3D7,inactive
same,Potency,7G8,inactive
COP(=S)(OC)Oc1ccc(Sc2ccc(OP(=S)(OC)OC)cc2)cc1,"activity, negative = inhibition",[1]; [2],7.58%
same,"activity, negative = inhibition",[1]; [3],4.24%
same,Potency,3D7,inactive
same,Potency,7G8,inactive
NC(=O)CN1CCCC1=O,"activity, negative = inhibition","[1]; at 12.8 µM (top of the series), parasite line A",-0.277%
same,"activity, negative = inhibition","[1]; at 12.8 µM (top of the series), parasite line B",13.3%
same,Potency,3D7,inactive
same,Potency,7G8,inactive
CNC(=O)NC(O)C(Cl)(Cl)Cl (configuration not stated),"activity, negative = inhibition",[1]; [2],0.151%
same,"activity, negative = inhibition",[1]; [3],3.59%
same,Potency,3D7,inactive
same,Potency,7G8,inactive
CCNc1nc(Cl)nc(NCC)n1,"activity, negative = inhibition",[1]; [2],3.24%
same,Potency,3D7,inactive
same,Potency,7G8,inactive
Cc1c(Cl)c(=O)oc2cc(OP(=O)(OCCCl)OCCCl)ccc12,Potency,[1]; parasite line A,8.91 µM (active)
same,Potency,7G8,12.6 µM (active)
C#C[C@]1(O)CC[C@H]2[C@@H]3CCC4=CC(=O)CCC4=C3C=C[C@@]21CC,Potency,[1]; parasite line B,6.31 µM (active)
same,Potency,3D7,7.94 µM (active)
same,Potency,7G8,11.2 µM (active)
CCOC(=O)NC(O)C(Cl)(Cl)Cl (configuration not stated),"activity, negative = inhibition",[1]; [2],5.94%
same,"activity, negative = inhibition",[1]; [3],0.346%
same,Potency,3D7,inactive
same,Potency,7G8,inactive
CN1C[C@@H](NS(=O)(=O)N(C)C)C[C@@H]2c3cccc4c3c(cn4C)C[C@H]21,"activity, negative = inhibition",[1]; [2],-15.7%
same,"activity, negative = inhibition",[1]; [3],-6.34%
same,Potency,3D7,inactive
same,Potency,7G8,inactive
